About 360 (1.2%) of roughly 31,000 compounds were called active. The rule behind the calls is not given here. Only a selection was taken, and actives are over-represented in it overall.
Biological target: DNA-binding protein inhibitor ID-4 (Homo sapiens) (UniProt P47928)
Experiment: PubChem AID 624137;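 note: a binder raises fluorescence above local background on the spot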
Conditions: small molecule microarray, Flag-ID4 binding, fluorescence F/B

DNA-binding protein inhibitor ID-4 (Homo sapiens), sequence (P47928 whole entry, looked up): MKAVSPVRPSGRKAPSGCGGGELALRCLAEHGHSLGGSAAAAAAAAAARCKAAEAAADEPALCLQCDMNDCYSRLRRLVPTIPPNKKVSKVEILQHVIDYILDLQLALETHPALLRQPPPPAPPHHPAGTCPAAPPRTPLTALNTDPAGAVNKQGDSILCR

| SMILES | outcome |
| --- | --- |
| CN1CCN(C(=O)C[C@H]2CC[C@@H](NC(=O)c3ccc4c(c3)OCO4)[C@H](CO)O2)CC1 | inactive |
| COC(=O)C[C@H]1CC[C@H](NC(=O)c2ccccc2)[C@@H](CO)O1 | inactive |
| C[C@H](CO)N1C[C@H](C)[C@H](CN(C)CC2CC2)Oc2cc(-c3ccc(F)cc3)ccc2S1(=O)=O | inactive |
| CC(C)C#Cc1ccc2c(c1)O[C@@H](CN(C)CC1CCOCC1)[C@H](C)CN([C@H](C)CO)S2(=O)=O | inactive |
| CCC(=O)N[C@H]1CC[C@@H](CC(=O)NCc2cc(F)cc(F)c2)O[C@@H]1CO | inactive |
| C[C@@H]1CN([C@H](C)CO)S(=O)(=O)c2ccc(C#CCN(C)C)cc2O[C@@H]1CN(C)C | inactive |
| C[C@H](CO)N1C[C@H](C)[C@H](CN(C)Cc2ccncc2)Oc2ccc(NC(=O)Cc3cn(C)c4ccccc34)cc2CC1=O | inactive |
| Cc1ccccc1-c1ccc2c(c1)O[C@H](CN(C)C)[C@@H](C)CN([C@H](C)CO)S2(=O)=O | inactive |
| C[C@H](CO)N1C[C@H](C)[C@H](CN(C)C(=O)C2CCCCC2)Oc2ncc(C#CC3CC3)cc2C1=O | inactive |
| CCn1c(SCC(=O)Nc2cc(Cl)c(Cl)cc2Cl)nnc1-c1ccccc1Cl | inactive |
| N#Cc1c(NC(=O)C2CC(Cl)=CCC2C(=O)O)sc2c1CCC2 (stereo not given) | active |
| CCNC(=O)C[C@@H]1CC[C@H](NC(=O)C2CCC2)[C@@H](CO)O1 | inactive |
| CNC[C@@H]1Oc2cc(C#CC3CCCC3)ccc2S(=O)(=O)N([C@@H](C)CO)C[C@@H]1C | inactive |
| CN1CCN(CC(=O)Nc2sc3c(c2C#N)CCC(C(C)(C)C)C3)CC1 (stereo not given) | inactive |
| C[C@@H]1CN([C@@H](C)CO)S(=O)(=O)c2ccc(-c3ccc(C(=O)N(C)C)cc3)cc2O[C@@H]1CN(C)Cc1ccccc1C(=O)O | inactive |
| O=C(C[C@H]1CC[C@H](NC(=O)C2CCC2)[C@@H](CO)O1)NCCCN1CCOCC1 | inactive |
| C[C@H]1CN([C@@H](C)CO)C(=O)c2cc(Br)cnc2O[C@@H]1CN(C)C(=O)c1ccccc1F | inactive |
| Cc1ccccc1NS(=O)(=O)c1cccc(C(=O)Nc2ccccc2[N+](=O)[O-])c1 | inactive |
| CN(C)c1ccc2c(c1)[C@H]1C[C@H](CC(=O)NCc3ccc(Cl)cc3)O[C@H](CO)[C@H]1O2 | inactive |
| CCOC(=O)c1c(NC(=O)C(C)Oc2ccc3c(C)cc(=O)oc3c2)sc2c1CCC2 (stereo not given) | inactive |
| C[C@H](CO)N1C[C@H](C)[C@H](CN(C)C(=O)c2ccncc2)Oc2cc(C#CC3(O)CCCC3)ccc2S1(=O)=O | inactive |
| O=C(C[C@@H]1C=C[C@@H](NC(=O)Nc2cccc(F)c2)[C@H](CO)O1)NCC1CCCCC1 | inactive |
| Cc1ccccc1-c1cnc2c(c1)C(=O)N([C@@H](C)CO)C[C@@H](C)[C@@H](CN(C)CC1CCOCC1)O2 | inactive |
| Cc1ccc(-c2cnc3c(c2)C(=O)N([C@H](C)CO)C[C@@H](C)[C@@H](CN(C)C(=O)CN(C)C)O3)cc1 | inactive |
| C[C@@H]1CN([C@@H](C)CO)C(=O)c2cc(NS(C)(=O)=O)ccc2O[C@@H](C)CCCCO[C@@H]1CN(C)C(=O)c1ccccc1 | active |
| CN(C)C(=O)C[C@H]1C[C@@H]2c3cc(NC(=O)CC4CC4)ccc3O[C@@H]2[C@@H](CO)O1 | inactive |
| O=C(Cc1ccccc1)N[C@H]1C=C[C@H](CC(=O)N2CCCCC2)O[C@@H]1CO | inactive |

| SMILES | outcome |
| --- | --- |
| C/C=C/c1cnc2c(c1)C(=O)N([C@@H](C)CO)C[C@@H](C)[C@@H](CN(C)S(=O)(=O)c1ccccc1F)O2 | inactive |
| CCCN(C)C[C@@H]1OCc2cnnn2CCCC(=O)N([C@H](C)CO)C[C@@H]1C | inactive |
| C[C@@H]1CN([C@@H](C)CO)S(=O)(=O)c2ccc(-c3cccc(C#N)c3)cc2O[C@@H]1CN(C)Cc1cccc(F)c1 | inactive |
| O=C(CSc1nc(O)cc(=O)n1-c1ccccc1F)Nc1ccc(Cl)cc1Cl | inactive |
| Cn1cnc(S(=O)(=O)N[C@H]2C=C[C@H](CC(=O)NCC3CCCCC3)O[C@@H]2CO)c1 | inactive |
| Cc1ccc(Cc2cncc(O)c2)cc1S(=O)(=O)O | active |
| C[C@@H]1CN([C@@H](C)CO)C(=O)Cc2cc(NC(=O)CCN3CCOCC3)ccc2O[C@@H]1CN(C)C(=O)Nc1cccc2ccccc12 | active |
| C[C@H](CO)N1C[C@H](C)[C@@H](CN(C)C(=O)c2cnccn2)Oc2ncc(-c3ccccc3F)cc2C1=O | inactive |
| O=C(C[C@@H]1CC[C@H](NC(=O)C2CC2)[C@H](CO)O1)NCc1ccccc1Cl | inactive |
| C[C@H](CO)N1C[C@H](C)[C@H](CN(C)C(=O)c2cccnc2)Oc2ncc(C3=CCCC3)cc2C1=O | inactive |
| O=C(OCCN1CCCCC1)c1cccc(COc2ccc3ccccc3c2)c1 | inactive |
| CO[C@@H](CN(C)C(=O)c1cnccn1)[C@@H](C)CN([C@@H](C)CO)S(=O)(=O)c1ccc(F)cc1 | inactive |
| O=C(C[C@H]1CC[C@@H](NC(=O)Nc2cc(F)ccc2F)[C@@H](CO)O1)NCc1ccncn1 | inactive |
| C[C@@H]1CN([C@H](C)CO)C(=O)c2cc(C#CC3CCCC3)cnc2O[C@H]1CN(C)C(=O)C1CC1 | inactive |
| CC(C)CC#Cc1cnc2c(c1)C(=O)N([C@@H](C)CO)C[C@H](C)[C@@H](CN(C)C(=O)c1cccc(F)c1)O2 | inactive |
| CCC(Oc1cccc(NC(=O)c2ccccc2[N+](=O)[O-])c1)C(=O)c1ccccc1 (stereo not given) | inactive |
| CN(C)c1ccc(NC(=O)CN(C)S(=O)(=O)c2ccc(Br)cc2)cc1 | inactive |
| C[C@H](CO)N1C[C@H](C)[C@H](CN(C)CC2CCCC2)Oc2ncc(-c3ccc(F)cc3)cc2C1=O | inactive |
| CC(C)c1cn(CC[C@@H]2CC[C@@H](NC(=O)C3CCC3)[C@@H](CO)O2)nn1 | inactive |
| CC(C)NC(=O)N(C)C[C@@H]1Oc2ccc(N(C)C)cc2C(=O)N([C@@H](C)CO)C[C@H]1C | inactive |
| C[C@@H]1CCCCO[C@@H](CN(C)C(=O)c2ccccc2)[C@H](C)CN([C@@H](C)CO)C(=O)c2cc(NS(C)(=O)=O)ccc2O1 | inactive |
| O=C(N[C@@H]1CC[C@@H](CC(=O)N2CCc3ccccc3C2)O[C@H]1CO)C1CCC1 | inactive |
| C[C@H]1CN([C@@H](C)CO)C(=O)c2cc(C3=CCCC3)cnc2O[C@@H]1CN(C)Cc1cccnc1 | inactive |
| C[C@@H]1CN([C@@H](C)CO)C(=O)Cc2cc(NC(=O)Cc3cn(C)c4ccccc34)ccc2O[C@H]1CN(C)Cc1ccc(C(=O)O)cc1 | inactive |
| C[C@H](CO)N1C[C@H](C)[C@H](CN(C)C(=O)Nc2ccccc2)Oc2ccc(NC(=O)CCN3CCOCC3)cc2CC1=O | inactive |
| C[C@H]1CN([C@@H](C)CO)C(=O)c2cc(-c3ccc(C#N)cc3)cnc2O[C@@H]1CN(C)Cc1ccncc1 | active |
| Cc1ccc(-c2ccc3c(c2)O[C@H](CN(C)C)[C@@H](C)CN([C@@H](C)CO)S3(=O)=O)cc1 | inactive |

| SMILES | outcome |
| --- | --- |
| COc1cccc(S(=O)(=O)N[C@H]2C=C[C@H](CC(=O)NC3Cc4ccccc4C3)O[C@H]2CO)c1 | inactive |
| O=C(CSc1nnc(-c2ccccc2)n1-c1ccccc1)c1ccc(F)cc1 | inactive |
| COCC(=O)Nc1ccc2c(c1)[C@H]1C[C@H](CC(=O)NCc3cccnc3)O[C@H](CO)[C@H]1O2 | inactive |
| COc1ccccc1-c1cnc2c(c1)C(=O)N([C@@H](C)CO)C[C@@H](C)[C@H](CN(C)Cc1cccnc1)O2 | inactive |
| O=[N+]([O-])c1ccccc1CN1CCN(Cc2cccc(Oc3ccccc3)c2)CC1 | inactive |
| CCCC#Cc1ccc2c(c1)O[C@@H](CN(C)S(=O)(=O)c1cccc(OC)c1)[C@H](C)CN([C@@H](C)CO)S2(=O)=O | inactive |
| CO[C@@H]1CN(C)C(=O)c2ccc(NC(=O)C3CC3)cc2OC[C@@H](C)N(CC2CCOCC2)C[C@H]1C | inactive |
| c1ccc2[nH]c(CSc3nc4ccccc4[nH]3)nc2c1 | inactive |
| COc1ccccc1-c1cnc2c(c1)C(=O)N([C@@H](C)CO)C[C@H](C)[C@H](CN(C)CC1CCOCC1)O2 | inactive |
| Cc1c(NC(=O)/C(C#N)=C/c2ccccc2Cl)c(=O)n(-c2ccccc2)n1C | active |
| C[C@@H](O)C#Cc1cnc2c(c1)C(=O)N([C@@H](C)CO)C[C@H](C)[C@@H](CN(C)CC1CCCCC1)O2 | inactive |
| COCC#Cc1ccc2c(c1)O[C@H](CN(C)CC1CC1)[C@H](C)CN([C@H](C)CO)S2(=O)=O | inactive |
| CN(C)C(=O)C[C@H]1C=C[C@@H](NC(=O)c2ccc(F)cc2)[C@@H](CO)O1 | inactive |
| O=C(C[C@H]1C=C[C@@H](NC(=O)C2CC2)[C@H](CO)O1)NCC1CC1 | inactive |
| C[C@H](CO)N1C[C@H](C)[C@@H](CN(C)Cc2ccccn2)Oc2ncc(C3=CCCC3)cc2C1=O | inactive |
| COCC#Cc1cnc2c(c1)C(=O)N([C@H](C)CO)C[C@@H](C)[C@@H](CN(C)Cc1ccccc1F)O2 | inactive |
| C[C@H]1CN([C@@H](C)CO)S(=O)(=O)c2ccc(-c3cccc(F)c3)cc2O[C@@H]1CN(C)C | inactive |
| COc1cc(NC(=O)COc2ccccc2Br)c(OC)cc1Cl | inactive |
| CCCC#Cc1ccc2c(c1)O[C@@H](CN(C)CCC)[C@@H](C)CN([C@H](C)CO)S2(=O)=O | inactive |
| C[C@H]1CN([C@@H](C)CO)C(=O)c2ccccc2-c2ccccc2CO[C@@H]1CN(C)C(=O)CCN(C)C | inactive |
| N#Cc1c(NC(=O)CCn2cnc3ccccc3c2=O)sc2c1CCCC2 | inactive |
| C/C=C/c1ccc2c(c1)O[C@@H](CN(C)CC1CCOCC1)[C@@H](C)CN([C@H](C)CO)S2(=O)=O | inactive |
| O=C(C[C@@H]1CC[C@H](NC(=O)C2CCC2)[C@@H](CO)O1)NC1CCCCC1 | inactive |
| O=C(C[C@@H]1C[C@H]2c3cc(NC(=O)C4CCOCC4)ccc3O[C@H]2[C@H](CO)O1)NCc1ccc2c(c1)OCO2 | inactive |
| CCC1=NN(C(=O)C(C)C)C(O)(c2ccc(Br)cc2)C1 (stereo not given) | inactive |
| C[C@@H]1CN([C@H](C)CO)S(=O)(=O)c2ccc(-c3cccc(C#N)c3)cc2O[C@@H]1CN(C)C(=O)Nc1ccccc1F | active |

Reference: PubChem BioAssay AID624137 (Broad Institute, 2012)
